# Experimental data published in PubChem BioAssay AID504651 (National Center for Advancing Translational Sciences (NCATS), 2011).
# The whole screen tested about 360,000 compounds, of which about 130 (0.036%) were called active. The full list was thinned out, with actives kept by preference. Unmarked numbers belong to inactive results. No stated cut-off is given here; in the data, active means potentiation above about 30%; inactive means the rest.
# Target: D(1A) dopamine receptor (Homo sapiens) (UniProt P21728)
# Sequence (P21728 whole entry, looked up): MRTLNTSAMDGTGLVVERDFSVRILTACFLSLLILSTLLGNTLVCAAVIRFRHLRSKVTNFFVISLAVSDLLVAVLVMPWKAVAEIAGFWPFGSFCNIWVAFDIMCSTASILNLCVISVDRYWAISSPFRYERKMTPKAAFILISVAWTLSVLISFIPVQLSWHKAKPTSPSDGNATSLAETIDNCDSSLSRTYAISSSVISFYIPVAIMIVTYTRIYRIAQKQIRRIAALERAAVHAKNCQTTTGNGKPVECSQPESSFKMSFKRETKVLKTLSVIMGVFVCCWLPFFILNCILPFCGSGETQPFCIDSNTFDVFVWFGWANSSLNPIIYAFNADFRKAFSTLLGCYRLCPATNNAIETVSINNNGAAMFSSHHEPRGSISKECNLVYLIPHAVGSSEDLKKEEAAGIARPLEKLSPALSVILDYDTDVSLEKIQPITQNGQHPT
# Assay: Potentiators of Human D1 Dopamine Receptor: qHTS; further: 0% is about no effect
# Conditions: HEK293 TREx D1 cells, calcium flux, dopamine EC20 potentiation; at 10 µM; stronger effect = higher value
# Source text: Dopamine receptors (DARs) are involved in the etiology and/or therapy of a number of neuropsychiatric and endocrine disorders. For instance, all receptor-based antiparkinsonian drugs work via stimulating the D1 DAR subtype whereas all FDA-approved antipsychotic agents are antagonists of this receptor. […] There are three different types of allosteric modulators that we are seeking, two of which will stimulate or augment receptor signaling, allosteric agonists and potentiators, while the third, allosteric antagonists, will attenuate receptor signaling. The present primary screening assay measures compound potentiation of an EC20 dopamine response by tracking calcium flux in a […], inducible Hek293 Trex D1 cell line.
# NIH Chemical Genomics Center [NCGC]
# NIH Molecular Libraries Probe Centers Network [MLPCN]
# Assay Submitter (PI): David Sibley
# Freshly passaged cells are plated in 1536 well black, clear bottom plates at a density of 4000 cells/well in 3 ul of complete media containing 1x tetracycline inducer. After an overnight incubation at 30 C in 5% CO2, cells are loaded with 2 ul of the no wash Calcium Assay Kit (ABD Bioquest) and incubated at room temperature for 30 to 90 minutes. A 10 cycle (1 second/cycle) baseline measurement is taken and then the FDSS online 1536 pintool delivers 23 nl of compound library (as well as dopamine controls) to the plate. The plate is measured for kinetically at 1 cycle/sec for 180 seconds and is considered to be the agonist portion of the assay (eg, compounds which activate a positive calcium response during this portion are flagged as potential agonists). Following the 180 second read, 1 ul of an EC20 of dopamine is delivered by an onboard pipette head. Measurements are taken kinetically for an additional 180 seconds.
row,SMILES,potentiation
1,CCCCN(CC)CCCNC(=O)Cn1ncc2c([nH]c3ccc(C)cc32)c1=O,1.4%
2,CN(C)c1ccc(C(=O)NCC(=O)OC(C(=O)Nc2cc(C(F)(F)F)ccc2Cl)c2ccccc2)cc1 (centres undefined),-1.25%
3,CCOC(=O)c1cccc(NC(=O)c2cc(CN3CCCC3)on2)c1,-7.25%
4,Cc1ccc(S(=O)(=O)N2CCc3cc(C(=O)Nc4ccc(Cl)cc4C)ccc32)cc1,-2.8%
5,Oc1ccc(Cl)cc1C1C=C(c2ccc3c(c2)OCO3)NC(c2c(F)cccc2Cl)N1 (centres undefined),-3.2%
6,COc1ccc(Cl)cc1NC(=O)Cn1c(=O)c2ccccc2n2nncc12,1.65%
7,O=C(CS(=O)(=O)c1cccc2nsnc12)N1CCN(c2cccc(Cl)c2)CC1,0.15%
8,COc1ccc(Cl)cc1NC(=O)CCn1c(=O)c2cccn2c2ccccc21,-4.3%
9,CCOc1cc(C2c3c(-c4ccc(Br)cc4)n[nH]c3C(=O)N2c2ccc(Cl)cc2)ccc1O (centres undefined),1.25%
10,Nn1c(SCC(=O)NC2CCCC2)nnc1-c1ccccc1F,-7.1%
11,Oc1ccc(Cl)cc1C1C=C(c2ccc3c(c2)OCO3)NC(c2ccc(F)c(Br)c2)N1 (centres undefined),1.65%
12,CCCCCn1c(=O)[nH]c2cc(C(=O)Nc3cc(C)cc(C)c3)ccc2c1=O,1.1%
13,CC(C)(C)OC(=O)N1CCC(c2c(C(=O)N3CCc4ccccc4C3)cnn2-c2ccc(F)cc2)CC1,-4.3%
14,COc1cccc(NC(=O)N(Cc2cn(C)c3ccccc23)C2CCCCCC2)c1,1.8%
15,CCOc1cccc(CNC(=O)c2ccc(N3CCCC3)c(NC(=O)Nc3ccccc3CC)c2)c1,-0.4%
16,Nn1c(SCC(=O)NC(=O)NC2CCCC2)nnc1-c1ccccc1F,-9.3%
17,O=C(Nc1nc2c(s1)CCCC2)c1ccccc1F,0.5%
18,O=C(CCS(=O)(=O)c1ccccc1)N(Cc1cccnc1)c1nc2c(F)cccc2s1,-1.7%
19,O=C(CSc1nccn1Cc1ccc(Cl)cc1)NCc1ccccc1,0.3%
20,Cc1cc2c(s1)c1cnn(Cc3c(F)cccc3Cl)c(=O)c1n2C,-3.2%
21,CCc1ccccc1NC(=O)c1ccc2nc(CCc3ccccc3)oc2c1,1%
22,COc1ccc(N2C(=O)CS(=O)(=O)C23C(=O)N(Cc2ccc(C)cc2)c2ccccc23)cc1Cl (centres undefined),-6.6%
23,O=S(=O)(c1ccc2nc(NCc3ccccc3Cl)ccc2c1)N1CCCCC1,-5.55%
24,COc1ccccc1CNCc1ccc(C(=O)O)s1,-0.25%
25,COc1ccc2[nH]c3c(c2c1)CCN(C(=O)CCC1CCCC1)C3c1ccc(F)cc1 (centres undefined),-2.5%
26,Cc1nc2ccn(Cc3cccs3)c(=O)c2cc1C(=O)NCc1ccc(Cl)cc1,-6.65%
27,CCOc1ccc(-c2cc3nc(C4CCN(C(=O)OC(C)(C)C)CC4)c(C(=O)Nc4ccc(C(=O)OC)cc4)cn3n2)cc1,-0.6%

row,SMILES,potentiation
1,CC(C)c1ccc(NC(=O)Cn2nnc(C(=O)NCCc3ccccc3)c2N)cc1,-1.7%
2,O=C1C(F)N([S+](=O)([O-])c2ccc3c(c2)OCCO3)CCN1[S+](=O)([O-])c1c(F)cccc1F (centres undefined),5.45%
3,O=C(c1ccc2c(c1)N(Cc1ccc(Cl)cc1)C(=O)c1ccccc1S2(=O)=O)N1CCCCC1,-1.9%
4,COc1ccc([N+](=O)[O-])cc1C1NN=C(c2cccc3ccccc23)S1 (centres undefined),0.861%
5,Cc1cc(C)c2oc(C(=O)Nc3c(C(=O)Nc4ccccc4)oc4ccccc34)cc(=O)c2c1,0.8%
6,Cc1ccc(OCC(=O)Nc2ccccc2C(=O)NC2CC2)cc1,-0.15%
7,O=c1c(NCc2cccs2)nccn1-c1ccccc1,0.1%
8,Cc1ccsc1CN(C(=O)c1oc2ccc(Br)cc2c1C)C1CCS(=O)(=O)C1 (centres undefined),0.7%
9,CC(=O)c1ccc(NC(=O)CSc2nnc(NC(=O)Nc3ccccc3)s2)cc1,4.75%
10,NS(=O)(=O)c1ccc(-c2ccc(/C=C3\SC(=O)NC3=O)o2)cc1,0.85%
11,Cc1ccc(SCC(=O)Nc2ccc3oc(-c4ccccc4F)nc3c2)cc1,-1.1%
12,COc1ccc(CCNc2nc(-c3ccc(F)cc3)cc(C(F)(F)F)n2)cc1OC,3.1%
13,COc1ccc([N+](=O)[O-])cc1-c1nc2ccccc2nc1-c1ccccc1,30.4% (active)
14,CCOc1ccc(S(=O)(=O)c2cn(Cc3ccc(OC)cc3)c3ccc(F)cc3c2=O)cc1,-1.95%
15,Cc1ccc(-c2cc(N)n(Cc3cccc(Cl)c3)n2)cc1,-4.4%
16,CCOc1ccccc1NC(=O)Cn1c(=O)n(-c2cccc(C)c2)c(=O)c2c1c1cc(OC)ccc1n2C,3.65%
17,COc1ccc(S(=O)(=O)Nc2cccc3cccnc23)c(N)c1,-3.75%
18,CC1=C(c2ccc(C)c(C)c2)S(=O)(=O)NC1=NCc1ccccc1Cl,-1.4%
19,O=S(=O)(c1ccc2c(c1)OCCCO2)N1CCN(S(=O)(=O)c2c(F)cccc2F)CC1,-3.35%
20,Brc1ccc2c(c1)NC(c1cccnc1)=NC(c1ccccc1)=N2,35.8% (active)
21,Cn1nnnc1SCCCNCc1cccc(OCc2ccc(Cl)cc2)c1,0.9%
22,COc1cc(OC)cc(C(=O)N[C@H](C(=O)OCC(=O)NC(C)c2ccccc2)C(C)C)c1 (some centres undefined),36.6% (active)
23,COc1ccc2c(Sc3ccc(C)cc3)c(C(=O)NC(C)c3ccccc3)[nH]c2c1 (centres undefined),-3.25%
24,CC(C)Cn1c(=O)c2ccccc2n2c(CCC(=O)N3CCN(c4cccc(Cl)c4)CC3)nnc12,-1.35%
25,Cc1ccc(NC(=O)c2oc3ccc(S(=O)(=O)N4CCCCC4)cc3c2C)cc1Cl,3.15%
26,CCN1CCN(CCCNC(=O)c2cnn(-c3ccc(C)cc3C)c2C2CCN(C(=O)OC(C)(C)C)CC2)CC1,-2.55%
27,Brc1ccc(C2CC(c3ccccc3)=Nc3ccccc3N2)cc1 (centres undefined),-5.6%
